Source: PubChem BioAssay
Active and inactive are the calls of the source.

Experiments:
[1] = tested on: PRMT1 (protein arginine N-methyltransferase 1); assay: small molecules binding arginine methyltransferase PRMT1 – biochemical, small-molecule microarray, 635 nm fluorescence, primary screen (AID 1088); conditions: higher = more signal;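 further: binding of Prmt1 protein to compounds spotted on small-molecule microarray slides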
[2] = growth effects on S. cerevisiae YJM789 – YJM789 clinical isolate, OD600, 24 h, basal, primary screen (AID 1089); conditions: higher = more signal, called active from +8 up or from −8 down;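 further: growth of clinical yeast isolate S. cerevisiae YJM 789 seeded 1000 cells per well; test concentration not given here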
[3] = S. pombe growth modifiers, basal conditions – strain 972, OD600, 24 h, no modulator, primary screen (AID 1090);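 further: basal condition with compound alone and no growth modifier present; test concentration not given here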; conditions: S. pombe 972 growth, higher = more signal, called active from +8 up or from −8 down
[4] = budding yeast growth modifiers under rapamycin – strain BY4716, OD600, 96 h, primary screen (AID 1091); further: test concentration not given here; conditions: S. cerevisiae BY4716 + rapamycin, higher = more signal, called active from +8 up or from −8 down
[5] = target: Torsin-1A-interacting protein 2 (Homo sapiens) (UniProt Q8NFQ8); assay: small molecules binding lysate-expressed LULL1 – cell lysate, human LULL1 lysate, 635/667 nm fluorescence, primary screen (AID 1092); conditions: small-molecule microarray, hLULL1 lysate binding, 635 nm fluorescence; higher = more signal;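 further: probe is lysate of COS7 cells overexpressing human LULL1; score merges per-feature 667 nm fluorescence with signal-to-noise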
[6] = optical density change of DRC41 E. coli – strain DRC41, OD650, 24 h, E. coli filamentation project, primary screen (AID 1093);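 further: MC1000 strain lacking acrAB efflux and sulA so SOS filamentation is blocked; test concentration not given here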; conditions: E. coli DRC41 growth, higher = more signal, called active from +8 up or from −8 down
[7] = probe aLefty2 binding to arrayed compounds – biochemical, biotinylated probe, 635/667 nm fluorescence, primary screen (AID 1094); conditions: small-molecule microarray, higher = more signal;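 further: score merges spot fluorescence near 667 nm with spot signal-to-noise ratio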
[8] = tested on: Noggin (protein binding on small-molecule microarray); assay: small molecules binding Noggin protein – biochemical, 635/667 nm fluorescence, primary screen (AID 1095); conditions: 635 nm fluorescence, higher = more signal;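 further: score merges 667 nm feature fluorescence with signal to noise over triplicate slides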
[9] = target: Neurogenic locus notch homolog protein 3 (Homo sapiens) (UniProt Q9UM47); assay: small molecules binding NOTCH3 protein – biochemical, 635/667 nm fluorescence, primary screen (AID 1096); conditions: small-molecule microarray, 635 nm fluorescence, higher = more signal
[10] = probe aEGFR binding to arrayed compounds – biochemical, biotinylated probe, 635/667 nm fluorescence, primary screen (AID 1097); conditions: small-molecule microarray, higher = more signal;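 further: probe is a biotinylated anti-EGFR antibody binding compounds printed on slides; score combines fluorescence near 667 nm and signal to noise of each spot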

Chain of Neurogenic locus notch homolog protein 3 (Homo sapiens) (Q9UM47 whole entry, looked up): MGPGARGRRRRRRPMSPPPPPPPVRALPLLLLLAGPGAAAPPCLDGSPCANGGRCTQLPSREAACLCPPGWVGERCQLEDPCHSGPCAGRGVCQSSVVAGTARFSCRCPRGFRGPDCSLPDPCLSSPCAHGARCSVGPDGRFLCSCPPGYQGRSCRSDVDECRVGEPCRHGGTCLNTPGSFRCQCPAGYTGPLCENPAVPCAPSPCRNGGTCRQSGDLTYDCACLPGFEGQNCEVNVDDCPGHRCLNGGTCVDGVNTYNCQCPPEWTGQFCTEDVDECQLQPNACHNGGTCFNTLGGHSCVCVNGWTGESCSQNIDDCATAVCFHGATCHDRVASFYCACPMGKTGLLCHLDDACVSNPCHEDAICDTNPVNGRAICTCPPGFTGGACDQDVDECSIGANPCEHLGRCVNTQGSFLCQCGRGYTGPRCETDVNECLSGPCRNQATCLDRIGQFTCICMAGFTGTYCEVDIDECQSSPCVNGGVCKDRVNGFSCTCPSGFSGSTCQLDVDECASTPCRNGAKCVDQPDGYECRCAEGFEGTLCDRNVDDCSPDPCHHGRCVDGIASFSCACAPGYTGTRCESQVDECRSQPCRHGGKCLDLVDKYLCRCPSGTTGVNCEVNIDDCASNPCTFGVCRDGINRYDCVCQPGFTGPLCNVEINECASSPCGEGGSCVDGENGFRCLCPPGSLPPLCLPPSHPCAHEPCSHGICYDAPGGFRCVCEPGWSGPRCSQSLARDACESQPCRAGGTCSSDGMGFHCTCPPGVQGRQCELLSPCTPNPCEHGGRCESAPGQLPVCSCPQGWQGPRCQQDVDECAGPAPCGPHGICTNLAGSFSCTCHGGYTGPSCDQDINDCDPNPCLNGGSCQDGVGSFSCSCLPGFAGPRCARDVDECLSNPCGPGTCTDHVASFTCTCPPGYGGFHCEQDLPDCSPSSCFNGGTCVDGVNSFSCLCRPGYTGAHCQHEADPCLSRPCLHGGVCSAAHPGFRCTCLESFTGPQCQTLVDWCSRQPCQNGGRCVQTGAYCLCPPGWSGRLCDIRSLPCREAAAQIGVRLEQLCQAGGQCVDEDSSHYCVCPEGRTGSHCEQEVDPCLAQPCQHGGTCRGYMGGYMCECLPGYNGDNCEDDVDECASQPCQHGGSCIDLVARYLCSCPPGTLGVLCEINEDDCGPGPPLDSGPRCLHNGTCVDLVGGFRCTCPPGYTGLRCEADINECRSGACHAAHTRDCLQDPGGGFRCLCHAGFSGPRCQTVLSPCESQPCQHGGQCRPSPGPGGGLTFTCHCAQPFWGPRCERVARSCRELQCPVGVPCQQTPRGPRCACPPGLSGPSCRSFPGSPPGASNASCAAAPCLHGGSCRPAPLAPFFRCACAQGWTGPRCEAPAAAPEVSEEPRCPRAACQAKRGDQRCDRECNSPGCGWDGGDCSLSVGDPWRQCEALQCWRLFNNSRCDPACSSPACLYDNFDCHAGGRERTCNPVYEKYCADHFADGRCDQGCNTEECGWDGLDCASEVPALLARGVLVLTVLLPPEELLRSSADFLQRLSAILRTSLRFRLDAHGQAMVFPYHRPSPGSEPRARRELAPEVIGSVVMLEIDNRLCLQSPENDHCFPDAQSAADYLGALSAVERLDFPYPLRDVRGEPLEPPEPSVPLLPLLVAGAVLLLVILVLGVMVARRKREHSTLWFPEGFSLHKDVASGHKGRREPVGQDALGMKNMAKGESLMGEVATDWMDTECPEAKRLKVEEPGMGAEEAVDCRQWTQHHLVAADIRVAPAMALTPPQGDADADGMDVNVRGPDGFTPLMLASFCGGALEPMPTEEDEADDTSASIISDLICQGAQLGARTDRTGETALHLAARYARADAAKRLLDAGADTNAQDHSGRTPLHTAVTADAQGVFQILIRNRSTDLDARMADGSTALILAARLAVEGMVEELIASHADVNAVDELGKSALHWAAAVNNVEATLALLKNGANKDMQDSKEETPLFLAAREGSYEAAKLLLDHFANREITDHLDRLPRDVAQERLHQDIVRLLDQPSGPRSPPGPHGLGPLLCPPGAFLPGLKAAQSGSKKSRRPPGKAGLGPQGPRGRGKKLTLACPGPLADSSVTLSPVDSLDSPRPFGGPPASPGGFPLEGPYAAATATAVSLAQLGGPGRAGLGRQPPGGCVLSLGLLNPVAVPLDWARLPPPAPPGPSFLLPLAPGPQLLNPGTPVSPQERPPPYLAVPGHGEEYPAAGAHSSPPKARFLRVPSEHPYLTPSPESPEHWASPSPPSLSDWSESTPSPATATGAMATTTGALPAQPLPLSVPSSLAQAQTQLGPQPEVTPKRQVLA
Chain of Torsin-1A-interacting protein 2 (Homo sapiens) (Q8NFQ8 whole entry, looked up): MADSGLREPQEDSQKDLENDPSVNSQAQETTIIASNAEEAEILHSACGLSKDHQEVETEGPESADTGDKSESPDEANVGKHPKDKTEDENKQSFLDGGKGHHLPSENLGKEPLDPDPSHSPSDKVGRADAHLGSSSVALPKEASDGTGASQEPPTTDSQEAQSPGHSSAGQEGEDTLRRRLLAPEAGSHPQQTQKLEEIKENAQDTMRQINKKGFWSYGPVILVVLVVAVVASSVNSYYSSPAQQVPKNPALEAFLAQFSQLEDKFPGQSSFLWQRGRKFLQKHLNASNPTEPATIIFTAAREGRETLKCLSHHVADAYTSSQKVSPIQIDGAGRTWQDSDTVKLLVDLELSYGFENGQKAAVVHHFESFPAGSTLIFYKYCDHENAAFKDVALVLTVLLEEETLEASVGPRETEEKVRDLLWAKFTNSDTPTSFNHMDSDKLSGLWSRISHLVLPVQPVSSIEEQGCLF

Structure (SMILES)	composite z-score [1]	z-score [2]	z-score [3]	z-score [4]	composite z-score [5]	z-score [6]	composite z-score [7]	composite z-score [8]	composite z-score [9]	composite z-score [10]
CC(C)=CCCC(C)=CC(O)C1C=CC2C(=O)N(C)C(=O)C2N1Nc1ccccc1 (stereo not given)	1.55	-0.193 (inactive)	-1.26 (inactive)	2.76 (inactive)	3.29	-0.339 (inactive)	0.245	0.411	1.03	0.167
C=CCN1C(=O)[C@@]2(CC=C)N=C(c3ccc(OCCCO)cc3)O[C@H]2c2ccccc21	1.54	-3.69 (inactive)	-4.72 (inactive)	0.764 (inactive)	3.6	1.47 (inactive)	0.357	1.33	0.874	0.297
C[C@@]1([C@@H](NC(=O)c2ccc(-c3ccccc3)cc2)c2ccc(Cl)cc2)C[C@H]1C1CCCCC1	0.497	0.823 (inactive)	-3.48 (inactive)	1.6 (inactive)	2.54	-0.586 (inactive)	0.101	0.118	0.73	0.302
Cc1nc2cc(Br)ccc2c(=O)o1	0.648	-0.764 (inactive)	0.597 (inactive)	-1.07 (inactive)	1.27	-1.07 (inactive)	-0.082	0.198	1.04	0.104
CN1C(=O)C2C=CC(C(O)C#Cc3ccccc3)N(N3CCCCC3)C2C1=O (stereo not given)	0.436	0.54 (inactive)	-0.126 (inactive)	-0.296 (inactive)	0.58	0.0497 (inactive)	0.529	-0.287	0.964	0.647
CN1C(=O)C2C=CC(C(O)c3ccccc3)N(N(c3ccccc3)c3ccccc3)C2C1=O (stereo not given)	-0.124	0.0175 (inactive)	0.808 (inactive)	0.495 (inactive)	0.317	-0.642 (inactive)	0.603	0.141	0.422	-0.0668
CC(=O)NCCCC[C@@H]1NC(=O)[C@H]2C[C@@H](C(=O)NCCCCCCNC(=O)CS)[C@@H](c3ccc(O)cc3)N2C1=O	1.15	1.2 (inactive)	0.686 (inactive)	0.983 (inactive)	3.13	0.189 (inactive)	0.0283	-0.773	-0.372	-0.258
C[N+](C)(C)CCCCNC(=O)[C@@H]1C[C@@H]2C(=O)N[C@@H](Cc3ccccc3)C(=O)N2[C@@H]1c1cccc(OCCO)c1	0.402	0.534 (inactive)	-0.642 (inactive)	-1.14 (inactive)	1.42	1.07 (inactive)	-0.0333	0.692	-0.0417	-0.169
COCCOC(=O)N1C(=O)[C@@]2(c3ccccc31)[C@H](C(=O)N1CCc3cc(OC)c(OC)cc3C1)[C@H]1C(=O)O[C@H](c3ccccc3)[C@H](c3ccccc3)N1[C@@H]2c1ccc(OCCO)cc1	1.51	2.26 (inactive)	0.476 (inactive)	4.47 (inactive)	2.27	1.68 (inactive)	0.103	0.94	0.995	-0.0309
C=C(/C(=C/C[C@H](OC(C)=O)c1ccccc1OCCO)c1cnc2ccccc2c1)C(C)C	0.491	0.0556 (inactive)	-0.0759 (inactive)	1.11 (inactive)	1.85	-0.0733 (inactive)	-0.0251	1.24	0.909	-0.044
C=CCOC(=O)[C@H]1[C@@H]2C(=O)O[C@@H](c3ccccc3)[C@@H](c3ccccc3)N2[C@@H](c2ccc(OCCOC(=O)[C@@H]3C[C@@H]4C(=O)N[C@@H](CC(C)C)C(=O)N4[C@@H]3c3ccc(O)cc3)cc2)[C@]12C(=O)Nc1ccccc12	1.53	0.963 (inactive)	1.32 (inactive)	4.11 (inactive)	3.2	0.703 (inactive)	0.115	1.49	1.1	0.0195
[N-]=[N+]=NCc1ccccc1C[C@]1(C(=O)N2CCCCC2)N=C(c2ccc(OCCCO)cc2)O[C@H]1c1ccccc1N=[N+]=[N-]	1.57	-0.912 (inactive)	-0.371 (inactive)	6.08 (inactive)	3.09	-0.442 (inactive)	0.202	-0.112	1.07	0.262
O=C1c2ccccc2[C@](Cc2ccccc2I)(C(=O)NCCN2CCOCC2)[C@H](c2ccc(CO)cc2)N1C1CCCCC1	1.43	-0.139 (inactive)	-0.156 (inactive)	0.216 (inactive)	1.53	1.09 (inactive)	0.227	1.12	1.06	0.521
C=C(C(=O)CC[C@@H](OC(=O)c1cccnc1)c1ccccc1OCCO)C(C)C	1.44	-0.73 (inactive)	-0.177 (inactive)	0.404 (inactive)	-0.263	0.144 (inactive)	-0.0666	0.535	0.272	-0.0703
[N-]=[N+]=NCc1ccccc1[C@@H]1OC(c2ccc(OCCCO)cc2)=N[C@]1(Cc1ccccc1)C(=O)NCC(O)CO (stereo not given in full)	1.25	-0.427 (inactive)	0.0493 (inactive)	-0.659 (inactive)	3.44	0.123 (inactive)	0.414	0.238	-0.27	0.411
CC[C@@H]1C=C(C(=O)O)[C@H](c2ccc(Br)cc2)N1S(=O)(=O)c1ccc(C)cc1	0.399	-0.564 (inactive)	0.794 (inactive)	-0.535 (inactive)	2.7	-0.319 (inactive)	0.295	0.37	0.481	-0.0512
CCCCCN1CC=CC23O[C@@H]4/C=C\CCC(C)OC(=O)C4[C@H]2C(=O)N(C(C)CO)[C@@H]3C1=O (stereo not given in full)	1.09	0.255 (inactive)	0.117 (inactive)	-0.562 (inactive)	2.37	0.123 (inactive)	-0.238	0.0805	0.385	-0.168
C=CC(=C)[C@H]1Oc2ccccc2S(=O)(=O)N2CCC[C@@H]12	-1.3	-0.946 (inactive)	-2.71 (inactive)	-0.601 (inactive)	-0.562	-0.504 (inactive)	0.0189	0.518	-0.406	-0.152
O=C1O[C@@H](c2ccccc2)[C@@H](c2ccccc2)N2[C@@H](c3ccccc3OCCO)[C@]3(C(=O)Nc4ccc(C#CC5=CCCCC5)cc43)[C@@H](C(=O)N3CCCCCCC3)[C@H]12	1.53	1.1 (inactive)	-0.354 (inactive)	2.02 (inactive)	4.38	-0.641 (inactive)	1.74	1.88	1.02	1.34
O=C(NCCO)C1=C[C@H](Oc2ccccc2I)[C@@H](O)[C@H](N(Cc2ccco2)C(=O)Cc2ccccc2)C1	-0.0355	0.528 (inactive)	0.0689 (inactive)	0.279 (inactive)	-0.298	-0.546 (inactive)	-0.0279	0.535	0.271	-0.0767
COCCOC(=O)N1C(=O)[C@@]2(c3cc(C#CCC(C(=O)OC)C(=O)OC)ccc31)[C@H](C(=O)Nc1nc3ccccc3s1)[C@H]1C(=O)O[C@H](c3ccccc3)[C@H](c3ccccc3)N1[C@@H]2c1ccccc1OCCO	1.56	2.48 (inactive)	2.08 (inactive)	3.23 (inactive)	2.78	0.374 (inactive)	-0.0171	0.133	1.11	0.0556
C=CCOC(=O)[C@H]1[C@@H]2C(=O)O[C@@H](c3ccccc3)[C@@H](c3ccccc3)N2[C@@H](c2ccc(OCCOC(=O)[C@@H]3C[C@@H]4C(=O)N[C@@H](CCCCNC(C)=O)C(=O)N4[C@@H]3c3ccc(O)cc3)cc2)[C@]12C(=O)Nc1ccccc12	1.54	1.7 (inactive)	-0.133 (inactive)	3.53 (inactive)	2.6	-0.264 (inactive)	0.0025	1.14	1.08	-0.0625
C=CCOC(=O)[C@H]1[C@@H]2C(=O)O[C@@H](c3ccccc3)[C@@H](c3ccccc3)N2[C@@H](c2ccc(OCCOC(=O)[C@H]3C[C@H]4C(=O)N[C@@H](CCCCNC(C)=O)C(=O)N4[C@H]3c3ccc(O)cc3)cc2)[C@]12C(=O)Nc1ccc(I)cc12	1.57	1.12 (inactive)	-2.33 (inactive)	1.75 (inactive)	1.81	-2.07 (inactive)	-0.0566	1.5	1.07	-0.0088
COc1cc(Br)cc(C(O)C2C=CC3C(=O)N(C)C(=O)C3N2N2CCCCC2)c1OC (stereo not given)	-0.962	0.733 (inactive)	1.13 (inactive)	1.73 (inactive)	1.49	-1.54 (inactive)	0.118	-1.27	-0.702	0.0122
COC(=O)[C@@]1(Cc2ccc(F)cc2)[C@H]2c3cc(C(=O)N(C)C)n(Cc4cc(F)c(F)c(F)c4)c3C[C@H]2CN1C(=O)c1ccccc1	-0.0972	0.0065 (inactive)	1.72 (inactive)	2.54 (inactive)	3.07	-0.535 (inactive)	0.376	-0.592	1.03	0.487
CCN(CC)c1ccc(N2CC=CC34O[C@@H]5C=CCCOC(=O)C5[C@H]3C(=O)N(CCCCCCO)[C@@H]4C2=O)cc1 (stereo not given in full)	-0.171	-2.16 (inactive)	-0.431 (inactive)	-1.74 (inactive)	2.94	2.49 (inactive)	-0.192	-0.612	-0.619	-0.0493
COc1ccc(C(O)C2C=CC3C(=O)N(Cc4ccccc4)C(=O)C3N2n2cnnc2)cc1OCc1ccccc1 (stereo not given)	0.953	-1.56 (inactive)	0.0901 (inactive)	-0.62 (inactive)	2.59	1.69 (inactive)	0.114	0.0181	0.331	-0.0512
C[C@H]1C2[C@H](Cc3ccccc3)NC(=O)[C@]23C(=O)N[C@H](Cc2ccccc2)C(=O)N2CCC[C@H]2C(=O)NC/C=C\C/C=C/C3[C@@H]2O[C@]12C (stereo not given in full)	0.178	-0.662 (inactive)	-1.06 (inactive)	-1.19 (inactive)	0.392	0.132 (inactive)	-0.175	0.177	0.492	-0.13
